Measured values taken from PubChem BioAssay (Tox21).
Calls of active or inactive are those of the source. The call rests on the fitted dose curve; in most records, active means well fitted curve in the direction sought with a large enough effect in the repeat runs; inconclusive means weak or mixed curves; inactive means flat fitted curve, though single readings scatter.

assay: qHTS assay to test for compound auto fluorescence at 460 nm (blue) in HEK293 cells (AID 720678); conditions: blue autofluorescence 405/460 nm; series mostly up to 91.3 µM; fluorescence, % of triamterene: at the top concentration
Procedure, shortened: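 Blue read-out at excitation 405 nm and emission 460 nm follows overnight compound exposure of HEK293 cells at 37C in 5% CO2. Activity is given as auto fluorescence equivalency to triamterene.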
On the % scale 0 is the no-effect control and ±100 the full control effect.

Which “fluorescence, % of triamterene” value does the source give for `CC(C)(C)NCC(O)c1cc(O)cc(O)c1` (centres undefined) here?
The value was 0.647% [at 46 µM] (inactive).

With `CC(=O)OCCOCCOCCOC(C)=O` as the compound, how does the Potency read?
The Potency was “inactive”.

Which “fluorescence, % of triamterene” value does the source give for `CNC1(C)C2CCC(C2)C1(C)C` (centres undefined) here?
Its value is 0.0002% [at 46 µM] (inactive).

Which “fluorescence, % of triamterene” value does the source give for `CCC(CO)(CO)COCC(CC)(CO)CO` here?
Its value is 0.124% (inactive).

With `CCN1CCCC1CNC(=O)c1cc(S(=O)(=O)CC)c(N)cc1OC` (centres undefined) as the compound, how does the “fluorescence, % of triamterene” value read?
The value was 0.151% [at 46 µM] (inactive).

For `O=C(O)CCc1ccccc1`, which “fluorescence, % of triamterene” value is on record?
Its value is -0.0711% (inactive).

Which Potency does the source give for `Nc1nc2ccccc2[nH]1` here?
The Potency was “inactive”.

For `COC(=O)c1cccc(C(=O)OC)c1`, which Potency is on record?
Its Potency is “inactive”.

For `CCC[C@H](N[C@@H](C)C(=O)N1[C@H](C(=O)O)C[C@@H]2CCCC[C@@H]21)C(=O)OCC`, which “fluorescence, % of triamterene” value is on record?
The value was 0.163% [at 46 µM] (inactive).

Which “fluorescence, % of triamterene” value does the source give for `Cc1occc(=O)c1OC(=O)C(C)C` here?
Its value is -0.116% (inactive).

With `CC(C)C(=O)c1c(C(C)C)nn2ccccc12` as the compound, how does the “fluorescence, % of triamterene” value read?
Its value is -0.109% [at 46 µM] (inactive).

With `NC(N)=Nc1nc(CSCC/C(N)=N/S(N)(=O)=O)cs1` as the compound, how does the Potency read?
The Potency was “inactive”.

Which “fluorescence, % of triamterene” value does the source give for `CO[Si](OC)(OC)c1ccccc1` here?
The value was 0.0859% (inactive).

For `CN1C(=O)c2ccc([N+](=O)[O-])cc2C1=O`, which “fluorescence, % of triamterene” value is on record?
The value was 0.0717% (inactive).

Which Potency does the source give for `CCOc1ccccc1C(N)=O` here?
Its Potency is “inactive”.

For `CC(C)(O)CCC(C)(C)O`, which “fluorescence, % of triamterene” value is on record?
Its value is -0.217% [at 95.7 µM] (inactive).

For `[Cl][In]([Cl])[Cl]`, which Potency is on record?
Its Potency is “inactive”.

Which Potency does the source give for `CCn1cc(C(=O)O)c(=O)c2cc(F)c(N3CCNC(C)C3)c(F)c21` (centres undefined) here?
Its Potency is “inactive”.

For `O=C(O)CP(=O)(O)O`, which “fluorescence, % of triamterene” value is on record?
Its value is -0.0169% [at 46 µM] (inactive).
